Data reported in PubChem BioAssay AID463218 (Sanford-Burnham Center for Chemical Genomics, 2010).
Among all 4,400 compounds or so, about 3,700 (84%) were called active.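 The calls were made as follows: active = inhibition above about 39% in either of two replicate wells at 20 µM (limit read from the data); inactive = the rest.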 So high a share suggests a set chosen from earlier hits. These entries were drawn from the full list.

Test: growth inhibition of tim23-1 ts yeast, retest – luminescence, single concentration, confirmation (AID 463218);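 also: temperature-sensitive tim23-1 mutant grown at 25 °C; 0% = DMSO wells with yeast and 100% = medium wells without yeast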
Conditions: S. cerevisiae tim23-1 growth, BacTiter-Glo luminescence, 24 h; at 20 µM; stronger effect = higher value

Which inhibition does the source give for `COc1ccc(C(=O)Nc2ccccc2C(=O)N/N=C/c2ccccc2OC)cc1` here?
Its inhibition is 72% (active).

With `N#C/C(=C\c1ccccc1C(F)(F)F)C(=O)Nc1ccccc1F` as the compound, how does the inhibition read?
The inhibition was 71.7% (active).

Which inhibition does the source give for `CSC(=S)N/N=C/c1c[nH]c2ccccc12` here?
The inhibition was 52.5% (active).

Which inhibition does the source give for `O=C(Nc1ccccc1)c1ccc2c(c1)OCCCO2` here?
The inhibition was 31.9% (inactive).

With `CC(C)c1ccc(NC(=S)NC2CC3C=CC2C3)cc1` (stereo not drawn) as the compound, how does the inhibition read?
Its inhibition is 36.4% (inactive).

For `O=C(Nc1nnc(SCc2c(Cl)cccc2Cl)s1)C1CCCO1` (stereo not drawn), which inhibition is on record?
Its inhibition is 49.7% (active).

Which inhibition does the source give for `COc1ccc(CNC(=O)/C(C#N)=C/c2cccc(OC)c2OC)cc1` here?
The inhibition was 76.6% (active).

For `O=C(COC(=O)c1ccc(O)cc1O)c1ccc2c(c1)OCCO2`, which inhibition is on record?
Its inhibition is 21% (inactive).

Which inhibition does the source give for `COC(C/C=C/C(=O)[C@@H](C)OCc1ccccc1)OC` here?
Its inhibition is 55.2% (active).

For `CC(C)NC(=O)/C(C#N)=C\c1ccc(N(C)C)c(Br)c1`, which inhibition is on record?
The inhibition was 62.2% (active).

Which inhibition does the source give for `Clc1ccc(C2CC(c3cccs3)n3ncnc3N2)cc1Cl` (stereo not drawn) here?
The inhibition was 40.9% (active).

With `Cc1nc2sc(C(=O)c3ccccc3)c(N)c2c2c1CCCC2` as the compound, how does the inhibition read?
Its inhibition is 54.4% (active).

With `Cc1ccc(-c2ccc(/C=N/NC(=O)CN3CCOCC3)o2)cc1[N+](=O)[O-]` as the compound, how does the inhibition read?
The inhibition was 76.8% (active).

Which inhibition does the source give for `COc1cccc(C2Nc3cccc4cccc(c34)N2)c1` here?
Its inhibition is 77.5% (active).

Which inhibition does the source give for `CC1(C)C=Cc2c(ccc3c2OC[C@@H](c2ccc(O)cc2O)C3)O1` here?
The inhibition was 29.5% (inactive).

For `CC1(C)C2CCC1(C)C(OC(=O)c1ccc(O)cc1)C2` (stereo not drawn), which inhibition is on record?
The inhibition was 58% (active).

For `CCCCC(CC)CNC(=O)C(=O)C1C(=O)Nc2ccccc21` (stereo not drawn), which inhibition is on record?
The inhibition was 41.6% (active).

For `Oc1ccc(Br)cc1/C=N/Nc1ccccn1`, which inhibition is on record?
The inhibition was 65.5% (active).

With `Cc1oc2c(c1C(=O)N1CCOCC1)C(=O)c1ccccc1C2=O` as the compound, how does the inhibition read?
Its inhibition is 59.5% (active).

Which inhibition does the source give for `Cc1onc(NC(=O)c2ccc([N+](=O)[O-])o2)c1Br` here?
The inhibition was 50.6% (active).

Which inhibition does the source give for `COc1ccc(/C(N)=N/OC(=O)CCCc2ccccc2)cc1` here?
Its inhibition is 41.2% (active).

With `COc1cc([N+](=O)[O-])ccc1NC(=O)COC(=O)CCOc1ccc(C)cc1` as the compound, how does the inhibition read?
Its inhibition is 64.7% (active).

With `CCc1nnc(NS(=O)(=O)c2ccc(NC(=S)NC(=O)/C=C/c3cccs3)cc2)s1` as the compound, how does the inhibition read?
Its inhibition is 25.8% (inactive).

Which inhibition does the source give for `COc1ccc(S(=O)(=O)N2CCN(C(C)C(=O)Nc3ccc(C(C)C)cc3)CC2)cc1` (stereo not drawn) here?
Its inhibition is 51.4% (active).

With `O=C1Oc2ccccc2C(=O)/C1=C/c1ccccc1O` as the compound, how does the inhibition read?
Its inhibition is 89% (active).

Which inhibition does the source give for `O=C(CNC(=O)OCc1ccccc1)Oc1cc2oc(=O)cc(-c3ccccc3)c2cc1Cl` here?
Its inhibition is 31.1% (inactive).

Which inhibition does the source give for `O=C1CC(Sc2ncn[nH]2)C(=O)N1c1ccccc1` (stereo not drawn) here?
The inhibition was 37.8% (inactive).

Which inhibition does the source give for `C=C1CCC(N(O)c2cc(C)on2)C(=C)CCC2C1CC2(C)C` (stereo not drawn) here?
Its inhibition is 44.8% (active).

With `COC(=O)c1c(NC(=O)COc2ccc(Cl)cc2Cl)sc2c1CC(C)(C)NC2(C)C` as the compound, how does the inhibition read?
The inhibition was 63.6% (active).

For `COc1cc(/C=C2/C(=O)ON=C2C)ccc1OCc1ccccc1F`, which inhibition is on record?
The inhibition was 55.5% (active).

Which inhibition does the source give for `COc1ccc(C(C[N+](=O)[O-])n2nc(C)cc2C)cc1` (stereo not drawn) here?
The inhibition was 62% (active).

Which inhibition does the source give for `O=C(c1cc(-c2cccc(O)c2)on1)N1CCc2ccccc2C1` here?
Its inhibition is 48.2% (active).

Which inhibition does the source give for `CC(C)(C)c1ccc(Oc2ccc(N)cc2)cc1` here?
The inhibition was 51.7% (active).

For `CCOC(=O)C1=C(C)N=c2s/c(=C\C(=O)OC)c(=O)n2C1c1ccc(OC)cc1` (stereo not drawn), which inhibition is on record?
Its inhibition is 55.2% (active).

For `CCN1C(=O)/C(=C2\SC(N3CCCCC3)=NC2=O)c2ccccc21`, which inhibition is on record?
Its inhibition is 41.5% (active).

Which inhibition does the source give for `O=C(/C=C/c1ccccc1)c1ccccc1O` here?
The inhibition was 62.4% (active).

With `O=c1c2cc(Br)ccc2nc(-c2cccc(Cl)c2)n1O` as the compound, how does the inhibition read?
Its inhibition is 60.2% (active).

With `O=[N+]([O-])c1ccc2c(c1)Nc1nc3ccccc3nc1N2` as the compound, how does the inhibition read?
The inhibition was 48.9% (active).

With `Oc1ccc2ccccc2c1C=Nc1ccccc1` as the compound, how does the inhibition read?
Its inhibition is 65.5% (active).

With `CCN1/C(=C\c2ccc3ccccc3[n+]2CC)Sc2cc(C)ccc21` as the compound, how does the inhibition read?
Its inhibition is 64.8% (active).

For `CC1CCC2CCCCC2N1C(=O)c1cc([N+](=O)[O-])cc([N+](=O)[O-])c1` (stereo not drawn), which inhibition is on record?
The inhibition was 42.8% (active).

For `CC1CCCC(C)N1C(=O)CN1CCN(c2nc(-c3ccc(F)cc3)cs2)CC1` (stereo not drawn), which inhibition is on record?
The inhibition was 54.5% (active).

With `CCCc1nc2c(c(=O)c3ccccc3n2C)c(=O)n1C1CCCCCC1` as the compound, how does the inhibition read?
The inhibition was 58.9% (active).

Which inhibition does the source give for `C[C@@H]1C(c2ccc(F)cc2)=NN(c2ccc(Br)cc2)[C@H]1C(=O)N1CCOC1=O` here?
Its inhibition is 44.6% (active).

For `Cc1nn(CC(=O)Nc2nc3ccccc3s2)c(C)c1[N+](=O)[O-]`, which inhibition is on record?
The inhibition was 54% (active).

Which inhibition does the source give for `Cc1ccc2nc(-c3ccc(NC(=O)c4cccnc4)cc3)oc2c1` here?
Its inhibition is 42.7% (active).

With `N/C(=N\OC(=O)Nc1ccc(Cl)c(Cl)c1)c1ncc(C(F)(F)F)cc1Cl` as the compound, how does the inhibition read?
The inhibition was 71.8% (active).

Which inhibition does the source give for `O=C1[C@@H](c2ccccc2)[C@@H](c2ccccc2)N1c1cccnc1` here?
The inhibition was 71.3% (active).

For `CC[C@]1(C(=O)OC)[C@H]2C(=O)N(Cc3ccccc3)C(=O)[C@H]2[C@H]2CN=C(SCc3ccc(Cl)cc3)N21`, which inhibition is on record?
The inhibition was 31.4% (inactive).

With `CC(C)Cn1c(N)c(C(=O)NCc2cccs2)c2nc3ccccc3nc21` as the compound, how does the inhibition read?
Its inhibition is 46.1% (active).

Which inhibition does the source give for `N/C(Cc1ccc([N+](=O)[O-])cc1)=N\OC(=O)COc1ccc2ccccc2c1` here?
The inhibition was 72.3% (active).

Which inhibition does the source give for `O=C(NCCc1ccc(F)cc1)c1ccc(S(=O)(=O)N2CCCCC2)cc1` here?
The inhibition was 56% (active).

With `Oc1c(CN2CCN(c3ccc(F)cc3)CC2)cc(Cl)c2cccnc12` as the compound, how does the inhibition read?
The inhibition was 54.9% (active).

Which inhibition does the source give for `CCOc1ccccc1/C=c1\sc2nc(-c3ccco3)nn2c1=O` here?
The inhibition was 56.6% (active).

For `N/C(Cc1ccc([N+](=O)[O-])cc1)=N\OC(=O)C1CCCCC1`, which inhibition is on record?
The inhibition was 64.3% (active).

With `O=C(Nc1cccc(F)c1)NC1CCCCCCC1` as the compound, how does the inhibition read?
The inhibition was 39.9% (active).

With `COc1ccc(C(=O)O/N=C(\N)Cc2ccc(Cl)cc2Cl)cc1OC` as the compound, how does the inhibition read?
The inhibition was 52.8% (active).

Which inhibition does the source give for `CCSC1=C(C#N)C(=O)n2c1cc1c2CCCC1` here?
Its inhibition is 56.1% (active).

With `COc1ccc2c(c1)C(=C(C#N)C#N)C(=O)N2CCc1ccccc1` as the compound, how does the inhibition read?
The inhibition was -89.4% (inactive).

Which inhibition does the source give for `COc1cc(/C=C2/C(=O)ON=C2C)ccc1OCc1cccc(F)c1` here?
The inhibition was 53.9% (active).

With `O=C(NCc1ccc2c(c1)OCO2)c1c(O)nc2sccn2c1=O` as the compound, how does the inhibition read?
Its inhibition is 66.3% (active).

For `Cc1ccccc1C1=N/C(=C/c2cccnc2)C(=O)O1`, which inhibition is on record?
The inhibition was 57% (active).

With `CC(=O)N1N=C(c2ccncc2)OC1(Cc1ccccc1)Cc1ccccc1` as the compound, how does the inhibition read?
The inhibition was 49.8% (active).
